Results on five compounds are retold here after ChEMBL document CHEMBL3988442, “University of Dundee, Small-Polar-MMV Screening Library” (2021).

What all share (set-up): scale not given: direction of the effect not stated beside the values
The target in assay [1] is Protein translocase subunit SecA (Escherichia coli (strain K12)) (UniProt P10408). Description: Assay to Identify E. coli SecA ATPase Inhibitors. The assay is classed as functional. The conditions noted are these: 30 µM.
The target of assay [2] is T1, Ubiquitin-activating enzyme e1, putative (Leishmania donovani (strain BPK282A1)) (UniProt E9BSI1).
T1 sequence (whole entry): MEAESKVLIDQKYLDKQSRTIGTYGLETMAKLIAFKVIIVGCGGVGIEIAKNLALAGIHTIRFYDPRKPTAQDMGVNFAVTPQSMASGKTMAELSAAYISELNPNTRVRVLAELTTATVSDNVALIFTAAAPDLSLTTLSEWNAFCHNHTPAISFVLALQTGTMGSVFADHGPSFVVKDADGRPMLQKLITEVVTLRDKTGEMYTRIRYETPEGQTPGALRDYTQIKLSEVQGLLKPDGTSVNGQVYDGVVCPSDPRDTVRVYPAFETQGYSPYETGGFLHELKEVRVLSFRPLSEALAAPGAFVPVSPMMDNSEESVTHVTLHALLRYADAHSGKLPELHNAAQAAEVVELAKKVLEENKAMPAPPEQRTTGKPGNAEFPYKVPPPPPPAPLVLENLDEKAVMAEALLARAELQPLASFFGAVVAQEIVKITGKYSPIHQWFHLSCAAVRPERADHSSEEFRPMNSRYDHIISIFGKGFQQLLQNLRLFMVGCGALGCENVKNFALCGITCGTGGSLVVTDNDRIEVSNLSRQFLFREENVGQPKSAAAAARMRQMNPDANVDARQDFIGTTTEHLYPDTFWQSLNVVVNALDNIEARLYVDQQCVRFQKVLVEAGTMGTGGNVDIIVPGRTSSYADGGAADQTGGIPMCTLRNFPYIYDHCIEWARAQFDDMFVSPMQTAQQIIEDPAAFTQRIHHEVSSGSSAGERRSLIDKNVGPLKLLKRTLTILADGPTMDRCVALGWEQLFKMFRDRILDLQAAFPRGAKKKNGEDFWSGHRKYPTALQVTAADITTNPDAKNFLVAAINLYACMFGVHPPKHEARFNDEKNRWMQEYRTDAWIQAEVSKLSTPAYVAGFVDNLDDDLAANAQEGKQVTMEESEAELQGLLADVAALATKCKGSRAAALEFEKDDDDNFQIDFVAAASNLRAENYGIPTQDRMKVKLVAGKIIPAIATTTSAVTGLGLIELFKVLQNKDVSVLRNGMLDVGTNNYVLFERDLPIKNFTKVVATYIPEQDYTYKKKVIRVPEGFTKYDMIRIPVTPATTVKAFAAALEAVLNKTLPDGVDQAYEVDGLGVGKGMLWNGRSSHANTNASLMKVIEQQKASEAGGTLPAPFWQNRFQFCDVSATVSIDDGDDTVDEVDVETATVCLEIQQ
In words: Leishmania donovani Ubiquitin Activating Enzyme (LdE1). The assay is classed as functional. The following applies: 30 µM.

The target of assay [3] is T2, Aspartate--tRNA(Asp/Asn) ligase (Mycobacterium tuberculosis (strain ATCC 25618 / H37Rv)) (UniProt P9WFW3). Also: in the data most compounds retested in dose-response had high values.
T2 sequence (whole entry): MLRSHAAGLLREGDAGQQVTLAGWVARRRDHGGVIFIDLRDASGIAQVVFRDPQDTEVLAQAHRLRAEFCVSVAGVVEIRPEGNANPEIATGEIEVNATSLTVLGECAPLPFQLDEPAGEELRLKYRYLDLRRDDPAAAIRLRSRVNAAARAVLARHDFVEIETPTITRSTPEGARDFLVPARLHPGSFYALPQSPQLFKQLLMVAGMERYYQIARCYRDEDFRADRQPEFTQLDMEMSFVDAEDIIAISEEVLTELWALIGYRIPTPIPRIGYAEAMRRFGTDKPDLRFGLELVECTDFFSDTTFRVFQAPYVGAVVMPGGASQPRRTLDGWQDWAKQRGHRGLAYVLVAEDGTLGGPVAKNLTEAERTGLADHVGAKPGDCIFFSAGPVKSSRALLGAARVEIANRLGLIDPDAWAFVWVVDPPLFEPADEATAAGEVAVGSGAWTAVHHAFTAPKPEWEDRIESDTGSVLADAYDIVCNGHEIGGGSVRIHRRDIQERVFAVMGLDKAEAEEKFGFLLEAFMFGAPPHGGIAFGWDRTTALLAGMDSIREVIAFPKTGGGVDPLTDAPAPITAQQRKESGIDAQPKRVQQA
In words: Assay for Asp RNA synthetase-1 from Mycobacterium tuberculosis. The assay is classed as functional. The conditions noted are these: 30 µM.

Assay [4] concerns the target AMP-activated protein kinase, AMPK (Homo sapiens) (UniProt P54646+O43741+P54619+Q9UGJ0+Q9Y478+Q13131+Q9UGI9). Description: AMP-dependent Kinase enzyme assay. An in vitro enzyme assay that detects ADP turnover that is directly proportional to AMPK activity. This uses naive AMPK that is activated during the assay with MK-8722. Format: functional. The conditions noted are these: 30 µM.

Assay [5] concerns the target Sialic acid-binding Ig-like lectin 9 (Homo sapiens) (UniProt Q9Y336). Description: Hs-Siglec9 ALPHAscreen SOP 20170721. The conditions noted are these: 10 µM.
In assay [6] the test system is Trypanosoma cruzi. In words: Trypanosoma cruzi phosphomannomutase and mannose-1-phosphate guanylyltransferase assay. Format: functional. The following applies: 10 µM.
For assay [7], the target named is T3, Arginase-2, mitochondrial (Homo sapiens) (UniProt P78540).
T3 sequence (whole entry): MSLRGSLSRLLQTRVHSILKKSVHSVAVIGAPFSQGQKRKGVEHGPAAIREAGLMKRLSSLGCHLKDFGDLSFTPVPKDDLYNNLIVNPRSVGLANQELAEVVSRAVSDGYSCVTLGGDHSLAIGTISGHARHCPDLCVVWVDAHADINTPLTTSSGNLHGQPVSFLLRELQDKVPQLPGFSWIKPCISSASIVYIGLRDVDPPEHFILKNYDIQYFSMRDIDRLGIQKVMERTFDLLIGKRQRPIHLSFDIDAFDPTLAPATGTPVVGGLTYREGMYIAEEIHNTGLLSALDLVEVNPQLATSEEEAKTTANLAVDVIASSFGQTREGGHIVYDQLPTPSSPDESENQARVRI
In words: in vitro enzyme assay to detect the production of urea directly proportional to the activity of Arginase II. Also: in the data most compounds retested in dose-response had high values. Format: functional. The conditions noted are these: 33.3 µM.

In assay [8] the target is T4, Proteasome subunit beta (Trypanosoma cruzi) (UniProt O96673).
T4 sequence (whole entry): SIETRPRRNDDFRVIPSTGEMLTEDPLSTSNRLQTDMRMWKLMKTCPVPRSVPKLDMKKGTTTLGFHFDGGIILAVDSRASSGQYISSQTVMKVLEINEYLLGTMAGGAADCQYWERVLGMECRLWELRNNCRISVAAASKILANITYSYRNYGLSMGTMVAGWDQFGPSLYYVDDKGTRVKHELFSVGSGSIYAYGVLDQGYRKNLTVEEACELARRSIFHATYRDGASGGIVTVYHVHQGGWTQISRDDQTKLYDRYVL
In words: Trypanosoma cruzi proteasome chymotrypsin-like activity (TcProtChymo) assay. Also: in the data most compounds retested in dose-response had high values. The following applies: 9.37 µM. The assay is classed as functional.

The species named for assay [9] is Homo sapiens. Description: To identify inhibition of the IFN signalling (Jak-Stat) pathway via expression of an eGFP reporter gene under the control of an IFN-stimulated response element (ISRE) containing MxA promoter. Format: functional. The following applies: 30 µM.
Assay [10] deals with Shiga toxin 2 (Escherichia coli O157:H7) (UniProt P09385+P09386). Description: E. coli 0.157:H7 Shiga Toxin SOP - stx2 screening assay. Format: functional. The following applies: 30 µM.
Assay [11] has as its target T5, Tyrosyl-tRNA synthetase, putative (Trypanosoma cruzi (strain CL Brener)) (UniProt Q4DSP6).
T5 sequence (whole entry): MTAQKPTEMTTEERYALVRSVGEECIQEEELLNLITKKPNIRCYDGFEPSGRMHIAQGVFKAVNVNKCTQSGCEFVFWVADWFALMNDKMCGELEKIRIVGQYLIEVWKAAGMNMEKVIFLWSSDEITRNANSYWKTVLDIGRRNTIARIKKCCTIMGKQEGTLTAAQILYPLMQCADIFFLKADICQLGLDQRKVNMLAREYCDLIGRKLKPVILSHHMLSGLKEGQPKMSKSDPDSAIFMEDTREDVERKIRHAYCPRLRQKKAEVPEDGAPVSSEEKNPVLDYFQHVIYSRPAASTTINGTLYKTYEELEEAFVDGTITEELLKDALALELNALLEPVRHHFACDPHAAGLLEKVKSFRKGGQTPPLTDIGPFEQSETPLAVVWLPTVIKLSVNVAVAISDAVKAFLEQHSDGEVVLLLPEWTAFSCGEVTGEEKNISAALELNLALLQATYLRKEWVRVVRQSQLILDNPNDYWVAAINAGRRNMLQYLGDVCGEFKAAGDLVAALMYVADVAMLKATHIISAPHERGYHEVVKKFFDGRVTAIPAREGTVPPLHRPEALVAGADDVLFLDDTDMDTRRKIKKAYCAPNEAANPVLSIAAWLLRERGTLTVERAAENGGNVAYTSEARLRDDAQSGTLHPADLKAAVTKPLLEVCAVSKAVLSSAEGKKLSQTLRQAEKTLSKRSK
In words: Trypanosoma cruzi tyrosyl tRNA synthetase (TcYRS) _High Tyrosine SOP. Also: in the data most compounds retested in dose-response had high values. The assay is classed as functional. The conditions noted are these: 30 µM.

The target in assay [12] is T5, Tyrosyl-tRNA synthetase, putative (Trypanosoma cruzi (strain CL Brener)). Description: Trypanosoma cruzi tyrosyl tRNA synthetase (TcYRS) SOP. Format: functional. The following applies: 30 µM.
For assay [13], the target named is Chromo domain-containing protein 1 (Saccharomyces cerevisiae (strain ATCC 204508 / S288c) (Baker's yeast)) (UniProt P32657). In words: ScCHD-1 Enzyme Inhibition Assay. Also: in the data most compounds retested in dose-response had high values. Format: functional. The following applies: 30 µM.

For some assays here: Entries with a potency or affinity are not part of this list.

Chain of Chromo domain-containing protein 1 (Saccharomyces cerevisiae (strain ATCC 204508 / S288c) (Baker's yeast)) (P32657 whole entry, the tested form may be a part): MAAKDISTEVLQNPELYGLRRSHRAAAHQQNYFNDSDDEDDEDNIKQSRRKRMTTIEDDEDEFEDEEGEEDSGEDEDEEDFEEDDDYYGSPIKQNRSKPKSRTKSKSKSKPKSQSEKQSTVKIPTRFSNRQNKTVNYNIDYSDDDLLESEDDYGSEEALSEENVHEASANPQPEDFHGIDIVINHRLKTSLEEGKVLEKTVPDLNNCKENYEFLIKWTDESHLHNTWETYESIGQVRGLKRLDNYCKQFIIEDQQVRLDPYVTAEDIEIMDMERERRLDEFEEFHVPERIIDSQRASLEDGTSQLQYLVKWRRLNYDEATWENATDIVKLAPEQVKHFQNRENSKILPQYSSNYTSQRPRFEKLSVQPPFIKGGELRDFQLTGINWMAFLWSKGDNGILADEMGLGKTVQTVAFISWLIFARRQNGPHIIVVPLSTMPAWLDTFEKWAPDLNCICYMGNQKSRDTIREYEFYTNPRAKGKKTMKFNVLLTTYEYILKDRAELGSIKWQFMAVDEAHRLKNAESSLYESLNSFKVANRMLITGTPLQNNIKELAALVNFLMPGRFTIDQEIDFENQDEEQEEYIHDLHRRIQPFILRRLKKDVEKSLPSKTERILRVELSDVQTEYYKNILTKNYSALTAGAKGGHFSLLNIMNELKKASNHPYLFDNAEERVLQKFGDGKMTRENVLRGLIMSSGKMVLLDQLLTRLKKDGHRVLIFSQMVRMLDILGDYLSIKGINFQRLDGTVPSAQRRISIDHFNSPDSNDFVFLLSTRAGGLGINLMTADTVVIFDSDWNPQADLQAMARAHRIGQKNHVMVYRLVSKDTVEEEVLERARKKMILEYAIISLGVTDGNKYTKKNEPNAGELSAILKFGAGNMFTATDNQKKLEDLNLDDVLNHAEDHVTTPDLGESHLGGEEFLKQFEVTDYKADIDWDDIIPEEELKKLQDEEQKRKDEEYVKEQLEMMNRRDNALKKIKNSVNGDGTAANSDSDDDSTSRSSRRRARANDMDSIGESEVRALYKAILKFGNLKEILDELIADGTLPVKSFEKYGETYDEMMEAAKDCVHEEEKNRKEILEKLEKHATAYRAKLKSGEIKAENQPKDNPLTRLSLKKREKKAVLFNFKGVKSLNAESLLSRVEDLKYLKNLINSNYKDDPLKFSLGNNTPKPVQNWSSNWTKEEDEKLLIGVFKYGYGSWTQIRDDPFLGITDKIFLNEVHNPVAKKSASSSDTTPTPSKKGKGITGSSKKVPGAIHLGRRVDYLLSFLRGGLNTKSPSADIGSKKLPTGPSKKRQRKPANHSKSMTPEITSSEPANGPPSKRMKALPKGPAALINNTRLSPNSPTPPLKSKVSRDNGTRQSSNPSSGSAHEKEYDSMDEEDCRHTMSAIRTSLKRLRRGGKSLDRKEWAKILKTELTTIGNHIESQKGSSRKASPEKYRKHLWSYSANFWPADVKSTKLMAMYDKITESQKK
Chain of Protein translocase subunit SecA (Escherichia coli (strain K12)) (P10408 whole entry): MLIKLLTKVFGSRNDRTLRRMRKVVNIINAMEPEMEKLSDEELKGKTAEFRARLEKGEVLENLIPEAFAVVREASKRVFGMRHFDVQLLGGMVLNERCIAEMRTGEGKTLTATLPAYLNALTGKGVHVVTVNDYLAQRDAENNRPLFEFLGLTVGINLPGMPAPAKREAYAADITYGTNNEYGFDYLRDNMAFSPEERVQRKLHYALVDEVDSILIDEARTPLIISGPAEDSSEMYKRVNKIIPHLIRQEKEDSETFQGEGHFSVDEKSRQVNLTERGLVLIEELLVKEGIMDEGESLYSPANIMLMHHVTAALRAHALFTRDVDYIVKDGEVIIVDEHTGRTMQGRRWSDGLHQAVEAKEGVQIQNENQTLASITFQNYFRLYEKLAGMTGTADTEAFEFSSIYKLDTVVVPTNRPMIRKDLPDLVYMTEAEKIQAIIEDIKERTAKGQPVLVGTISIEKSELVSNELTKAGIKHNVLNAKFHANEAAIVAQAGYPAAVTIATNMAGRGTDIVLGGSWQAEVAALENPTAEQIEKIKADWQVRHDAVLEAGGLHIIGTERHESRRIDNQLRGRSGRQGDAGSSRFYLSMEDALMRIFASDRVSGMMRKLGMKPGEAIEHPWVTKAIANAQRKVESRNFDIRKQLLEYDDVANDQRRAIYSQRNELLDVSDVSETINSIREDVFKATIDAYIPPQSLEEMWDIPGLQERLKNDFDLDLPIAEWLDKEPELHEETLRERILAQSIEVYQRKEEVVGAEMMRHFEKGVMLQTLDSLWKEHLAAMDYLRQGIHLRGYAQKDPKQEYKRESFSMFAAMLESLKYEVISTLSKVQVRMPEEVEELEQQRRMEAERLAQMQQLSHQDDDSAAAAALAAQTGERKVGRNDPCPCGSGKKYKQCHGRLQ
Chain of Sialic acid-binding Ig-like lectin 9 (Homo sapiens) (Q9Y336 whole entry): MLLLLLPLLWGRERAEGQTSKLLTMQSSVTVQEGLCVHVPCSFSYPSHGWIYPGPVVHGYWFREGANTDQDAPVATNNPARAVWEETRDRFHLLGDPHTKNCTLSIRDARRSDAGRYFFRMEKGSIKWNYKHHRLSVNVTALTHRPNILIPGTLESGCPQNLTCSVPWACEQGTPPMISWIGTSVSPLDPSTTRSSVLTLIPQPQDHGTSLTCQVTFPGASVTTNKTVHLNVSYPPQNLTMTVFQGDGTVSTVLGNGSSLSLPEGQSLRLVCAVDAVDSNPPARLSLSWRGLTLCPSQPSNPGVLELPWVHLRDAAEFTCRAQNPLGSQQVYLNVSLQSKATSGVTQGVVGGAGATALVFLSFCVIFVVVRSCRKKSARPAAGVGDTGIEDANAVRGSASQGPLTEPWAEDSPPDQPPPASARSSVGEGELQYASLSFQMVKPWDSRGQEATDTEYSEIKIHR

Turning to `CC(=O)N1CCOCC2(CN(Cc3ccccn3)CCO2)C1` (stereo not given), the Percent Effect in assay [1] is -4.37%; in [2], -2.67%; in [3], 0.233%; in assay [4], -1.22%; in assay [5] it was -2.37%; in assay [6], 4.25%. Moreover, the Percent Effect in [7] is 2.33%; in assay [8], 9.74%; in assay [9], -30.1%; in assay [10] it was -6.22%; in assay [11], 2.08%; in assay [12] it was 2.5%. In addition, in assay [13], the Percent Effect was -3.93%.

In the case of `c1cc(COC[C@@H]2CCC[C@@]23CNCCO3)ccn1`, the Percent Effect in assay [1] is -6.97%; in assay [2], 8.11%; in assay [3] it was 4.08%; in assay [4] it was 91.3%; in [5], -11.6%; in assay [6] it was -6.94%. Further, the Percent Effect in assay [7] is -3.5%; in assay [8], 10.7%; in assay [9] it was 2.47%; in assay [10], -12.9%; in assay [11] it was -3.24%; in [12], 0%. For the same compound, the Percent Effect in assay [13] was -2.52%.

Take `O=C([C@H]1C[C@H]2OCC[C@H]2N(Cc2cccnc2)C1)N1CCCO1`: the Percent Effect in assay [1] was -1.59%; in [2], 10.8%; in assay [3] it was 5.55%; in [4], 3.09%; in [5] it was -7.38%; in assay [6] it was -0.489%. In addition, the Percent Effect in assay [7] was 20.1%; in [8], 27.7%; in assay [9], 14.1%; in assay [10], -7.24%; in assay [11] it was 13%; in assay [12] it was 15.4%. In addition, the Percent Effect in [13] was found to be 3.21%.

With `O=C(c1ccnnc1)N1C[C@@H]2OCCN(CCN3CCCC3)[C@@H]2C1`, the Percent Effect in [1] is 3.18%; in assay [2], 0%; in [3], 0.474%; in assay [4], -5.06%; in assay [5] it was 4.92%; in assay [6], -2.64%. Also, the Percent Effect in assay [7] is -1.59%; in assay [8] it was 12.7%; in assay [9], -3.96%; in [10], -4.98%; in [11], 6.49%; in assay [12], 2.56%. The Percent Effect in [13] stood at 6.02%.

As for `CC(Cn1cccn1)NCc1nc(-c2cccs2)no1` (stereo not given), the Percent Effect was -4.32% in [1]; 5.26% in [2]; -3.4% in assay [3]; -6.35% in [4]; 2.35% in [5]; 3.08% in assay [6]. Also, the Percent Effect in [7] was -2.88%; in [8], 5.67%; in [9] it was -9.95%; in [10], 4.43%; in assay [11] it was 4.43%; in assay [12] it was 16.1%. In addition, in [13], the Percent Effect was -2.61%.
